# Source: article PMC7862700, “An all-to-all approach to the identification of sequence-specific readers for epigenetic DNA modifications on cytosine”
# Key:
# Assay in all cases: DAPPL (digital affinity profiling via proximity ligation, sequencing); 10 mM Tris-HCl pH 7.5, 50 mM NaCl, 1 mM DTT, 4% glycerol, room temperature, 30 min; GST-TFs on glutathione beads, 16-mer random dsDNA library, 0.1% formaldehyde crosslink after washing; high values mean tight binding
# [1] = molecular target: T1, FLI1 (Homo sapiens, UniProt Q01543 1-452); conditions: protein: recombinant; tags: N-terminal GST; dsDNA, one strand shown
# T1 sequence: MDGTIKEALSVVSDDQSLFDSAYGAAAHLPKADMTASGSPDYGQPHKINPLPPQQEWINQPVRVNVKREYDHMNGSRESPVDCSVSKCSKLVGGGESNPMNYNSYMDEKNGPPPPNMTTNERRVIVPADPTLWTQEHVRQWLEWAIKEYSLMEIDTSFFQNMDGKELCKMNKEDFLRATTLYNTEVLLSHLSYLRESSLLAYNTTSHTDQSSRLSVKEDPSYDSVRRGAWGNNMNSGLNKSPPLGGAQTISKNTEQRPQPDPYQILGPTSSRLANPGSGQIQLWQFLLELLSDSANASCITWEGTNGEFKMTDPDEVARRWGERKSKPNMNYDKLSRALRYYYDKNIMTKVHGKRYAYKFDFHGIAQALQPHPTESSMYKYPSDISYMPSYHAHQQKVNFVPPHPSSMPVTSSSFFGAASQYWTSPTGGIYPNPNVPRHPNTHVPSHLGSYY
# Summary of the method: (§1)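 Sequencing on an Illumina NextSeq500 followed washing, crosslinking with 0.1% formaldehyde, proximity ligation (BsaI/T4 ligase, 1 h, 37 °C) and PCR amplification of pools that had been incubated for 30 min at room temperature with 200 nmole of a random double-stranded 16-mer DNA library in Tris/NaCl/DTT/glycerol buffer. Each pool held DNA-barcoded human transcription factors, expressed in yeast as GST fusions and captured on glutathione beads, plus a tag-only sample. Binding signal is a hexamer's read frequency for a factor divided by its frequency in the tag-only sample.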
# [2] = molecular target: T2, ELK1 (Homo sapiens, UniProt P19419 1-428); conditions: protein: recombinant; tags: N-terminal GST; dsDNA, one strand shown
# T2 sequence: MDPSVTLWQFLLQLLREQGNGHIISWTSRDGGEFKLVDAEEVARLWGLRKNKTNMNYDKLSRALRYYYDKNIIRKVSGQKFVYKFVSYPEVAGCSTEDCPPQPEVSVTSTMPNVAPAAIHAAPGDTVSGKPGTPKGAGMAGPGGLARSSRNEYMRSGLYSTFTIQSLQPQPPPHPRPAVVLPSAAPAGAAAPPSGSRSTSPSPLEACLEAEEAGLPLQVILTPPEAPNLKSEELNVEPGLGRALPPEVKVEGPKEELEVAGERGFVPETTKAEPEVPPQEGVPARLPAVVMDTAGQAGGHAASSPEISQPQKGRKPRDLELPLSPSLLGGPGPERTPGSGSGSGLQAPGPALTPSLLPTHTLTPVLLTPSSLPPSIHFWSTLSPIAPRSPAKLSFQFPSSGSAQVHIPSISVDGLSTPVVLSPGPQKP
# Summary of the method: as §1
# [3] = molecular target: T3, GABPA (Homo sapiens, UniProt Q06546 1-454); conditions: protein: recombinant; tags: N-terminal GST; dsDNA, one strand shown
# T3 sequence: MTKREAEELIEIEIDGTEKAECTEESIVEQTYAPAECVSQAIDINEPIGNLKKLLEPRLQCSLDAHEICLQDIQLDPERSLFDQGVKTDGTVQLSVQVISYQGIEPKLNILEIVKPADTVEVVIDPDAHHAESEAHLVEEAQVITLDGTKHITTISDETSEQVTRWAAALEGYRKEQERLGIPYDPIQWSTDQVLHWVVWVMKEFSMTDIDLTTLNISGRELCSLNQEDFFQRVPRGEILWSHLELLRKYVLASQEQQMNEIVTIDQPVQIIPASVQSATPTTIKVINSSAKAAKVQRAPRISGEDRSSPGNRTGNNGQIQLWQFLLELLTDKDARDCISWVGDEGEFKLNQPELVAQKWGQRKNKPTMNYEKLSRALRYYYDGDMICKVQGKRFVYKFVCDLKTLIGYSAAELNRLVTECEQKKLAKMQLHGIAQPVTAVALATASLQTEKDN
# Summary of the method: as §1
# [4] = molecular target: T4, ERG (Homo sapiens, UniProt P11308 1-479); conditions: protein: recombinant; tags: N-terminal GST; dsDNA, one strand shown
# T4 sequence: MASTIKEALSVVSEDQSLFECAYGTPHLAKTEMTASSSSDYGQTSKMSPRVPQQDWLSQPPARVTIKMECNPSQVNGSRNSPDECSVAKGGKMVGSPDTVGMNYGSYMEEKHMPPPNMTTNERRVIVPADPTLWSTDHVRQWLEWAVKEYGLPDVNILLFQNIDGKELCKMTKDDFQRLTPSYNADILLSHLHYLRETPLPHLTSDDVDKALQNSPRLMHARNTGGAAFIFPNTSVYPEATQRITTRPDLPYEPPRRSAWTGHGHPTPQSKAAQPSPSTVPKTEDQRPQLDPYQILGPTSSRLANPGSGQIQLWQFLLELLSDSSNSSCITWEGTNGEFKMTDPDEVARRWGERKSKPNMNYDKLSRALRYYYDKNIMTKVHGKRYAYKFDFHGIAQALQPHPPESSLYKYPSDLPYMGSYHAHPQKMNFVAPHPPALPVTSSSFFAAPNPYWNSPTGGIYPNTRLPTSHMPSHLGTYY
# Summary of the method: as §1
# [5] = molecular target: ELF1 (Homo sapiens, UniProt P32519 1-619); conditions: protein: recombinant; tags: N-terminal GST; dsDNA, one strand shown
# Sequence of ELF1 (P32519 whole entry): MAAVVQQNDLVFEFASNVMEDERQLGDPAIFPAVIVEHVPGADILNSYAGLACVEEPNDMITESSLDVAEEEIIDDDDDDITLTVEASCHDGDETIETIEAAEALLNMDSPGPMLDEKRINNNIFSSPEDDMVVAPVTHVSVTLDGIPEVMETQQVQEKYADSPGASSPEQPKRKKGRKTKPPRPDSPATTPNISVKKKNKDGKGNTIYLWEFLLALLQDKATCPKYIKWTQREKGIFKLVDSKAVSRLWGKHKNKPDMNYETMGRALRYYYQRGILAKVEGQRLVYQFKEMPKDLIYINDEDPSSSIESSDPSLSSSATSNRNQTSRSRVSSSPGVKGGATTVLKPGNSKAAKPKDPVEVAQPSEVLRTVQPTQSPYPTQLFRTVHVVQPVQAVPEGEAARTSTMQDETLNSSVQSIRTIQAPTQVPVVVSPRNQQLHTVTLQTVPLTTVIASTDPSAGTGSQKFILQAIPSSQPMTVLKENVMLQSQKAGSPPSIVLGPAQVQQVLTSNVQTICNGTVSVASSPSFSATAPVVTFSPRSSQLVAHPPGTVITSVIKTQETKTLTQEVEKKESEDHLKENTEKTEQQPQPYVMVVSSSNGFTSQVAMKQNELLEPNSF
# Summary of the method: as §1
# [6] = molecular target: T5, EHF (Homo sapiens, UniProt Q9NZC4 1-300); conditions: protein: recombinant; tags: N-terminal GST; dsDNA, one strand shown
# T5 sequence: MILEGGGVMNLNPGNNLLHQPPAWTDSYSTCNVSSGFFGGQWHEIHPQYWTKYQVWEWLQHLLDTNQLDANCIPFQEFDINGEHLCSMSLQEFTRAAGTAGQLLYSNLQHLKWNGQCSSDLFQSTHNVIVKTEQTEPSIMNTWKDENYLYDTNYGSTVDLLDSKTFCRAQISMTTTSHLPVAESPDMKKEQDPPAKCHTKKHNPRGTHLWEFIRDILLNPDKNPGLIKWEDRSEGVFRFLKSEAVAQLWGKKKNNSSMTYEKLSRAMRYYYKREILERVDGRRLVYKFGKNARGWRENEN
# Summary of the method: as §1
# [7] = molecular target: SPI1 (Homo sapiens, UniProt P17947 1-270); conditions: protein: recombinant; tags: N-terminal GST; dsDNA, one strand shown
# Summary of the method: as §1
# [8] = molecular target: SPIB (Homo sapiens, UniProt Q01892 1-262); conditions: protein: recombinant; tags: N-terminal GST; dsDNA, one strand shown
# Sequence of SPIB (Q01892 whole entry): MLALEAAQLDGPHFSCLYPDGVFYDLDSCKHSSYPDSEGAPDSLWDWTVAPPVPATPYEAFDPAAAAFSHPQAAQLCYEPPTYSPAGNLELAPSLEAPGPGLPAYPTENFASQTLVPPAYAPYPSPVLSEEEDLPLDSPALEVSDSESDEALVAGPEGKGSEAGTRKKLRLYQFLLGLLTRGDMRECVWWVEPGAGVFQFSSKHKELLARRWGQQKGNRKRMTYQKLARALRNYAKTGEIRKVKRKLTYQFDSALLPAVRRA
# Summary of the method: as §1
# [9] = molecular target: T6, ELK3 (Homo sapiens, UniProt P41970 1-407); conditions: protein: recombinant; tags: N-terminal GST; dsDNA, one strand shown
# T6 sequence: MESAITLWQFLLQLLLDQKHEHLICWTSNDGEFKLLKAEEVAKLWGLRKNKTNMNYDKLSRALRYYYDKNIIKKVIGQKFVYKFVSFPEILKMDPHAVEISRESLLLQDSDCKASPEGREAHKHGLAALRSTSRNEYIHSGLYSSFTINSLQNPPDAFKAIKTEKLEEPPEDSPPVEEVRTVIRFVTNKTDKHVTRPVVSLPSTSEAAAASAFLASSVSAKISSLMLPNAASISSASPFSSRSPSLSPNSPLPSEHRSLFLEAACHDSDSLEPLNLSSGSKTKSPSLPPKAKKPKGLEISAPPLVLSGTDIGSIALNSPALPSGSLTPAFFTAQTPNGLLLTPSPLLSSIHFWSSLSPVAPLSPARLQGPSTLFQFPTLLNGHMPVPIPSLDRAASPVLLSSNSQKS
# Summary of the method: as §1
# [10] = molecular target: T7, FEV (Homo sapiens, UniProt Q99581 1-238); conditions: protein: recombinant; tags: N-terminal GST; dsDNA, one strand shown
# T7 sequence: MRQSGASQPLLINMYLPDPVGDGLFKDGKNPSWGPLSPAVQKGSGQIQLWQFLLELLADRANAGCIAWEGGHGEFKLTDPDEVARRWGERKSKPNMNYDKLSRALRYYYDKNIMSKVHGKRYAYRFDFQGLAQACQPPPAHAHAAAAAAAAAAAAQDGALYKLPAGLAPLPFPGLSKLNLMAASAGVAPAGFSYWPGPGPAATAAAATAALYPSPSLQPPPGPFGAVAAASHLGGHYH
# Summary of the method: as §1
# [11] = molecular target: ETV5 (Homo sapiens, UniProt P41161 1-510); conditions: protein: recombinant; tags: N-terminal GST; dsDNA, one strand shown
# Sequence of ETV5 (P41161 whole entry): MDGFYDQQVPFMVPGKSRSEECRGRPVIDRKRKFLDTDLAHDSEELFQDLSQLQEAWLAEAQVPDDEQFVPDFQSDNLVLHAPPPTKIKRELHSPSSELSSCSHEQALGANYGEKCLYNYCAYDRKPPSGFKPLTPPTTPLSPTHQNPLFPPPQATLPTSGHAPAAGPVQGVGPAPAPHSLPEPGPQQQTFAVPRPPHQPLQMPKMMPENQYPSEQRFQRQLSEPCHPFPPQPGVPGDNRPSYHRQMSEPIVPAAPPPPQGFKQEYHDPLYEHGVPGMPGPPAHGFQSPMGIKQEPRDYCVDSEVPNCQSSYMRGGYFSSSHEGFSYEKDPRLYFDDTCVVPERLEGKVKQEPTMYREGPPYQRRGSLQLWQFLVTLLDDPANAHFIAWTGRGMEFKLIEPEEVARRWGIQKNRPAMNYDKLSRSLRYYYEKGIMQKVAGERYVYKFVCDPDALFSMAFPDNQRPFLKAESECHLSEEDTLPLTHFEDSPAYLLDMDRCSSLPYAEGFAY
# Summary of the method: as §1
# [12] = molecular target: HSF1 (Homo sapiens, UniProt Q00613 1-529); conditions: protein: recombinant; tags: N-terminal GST; chain copies: 3; dsDNA, one strand shown
# Sequence of HSF1 (Q00613 whole entry): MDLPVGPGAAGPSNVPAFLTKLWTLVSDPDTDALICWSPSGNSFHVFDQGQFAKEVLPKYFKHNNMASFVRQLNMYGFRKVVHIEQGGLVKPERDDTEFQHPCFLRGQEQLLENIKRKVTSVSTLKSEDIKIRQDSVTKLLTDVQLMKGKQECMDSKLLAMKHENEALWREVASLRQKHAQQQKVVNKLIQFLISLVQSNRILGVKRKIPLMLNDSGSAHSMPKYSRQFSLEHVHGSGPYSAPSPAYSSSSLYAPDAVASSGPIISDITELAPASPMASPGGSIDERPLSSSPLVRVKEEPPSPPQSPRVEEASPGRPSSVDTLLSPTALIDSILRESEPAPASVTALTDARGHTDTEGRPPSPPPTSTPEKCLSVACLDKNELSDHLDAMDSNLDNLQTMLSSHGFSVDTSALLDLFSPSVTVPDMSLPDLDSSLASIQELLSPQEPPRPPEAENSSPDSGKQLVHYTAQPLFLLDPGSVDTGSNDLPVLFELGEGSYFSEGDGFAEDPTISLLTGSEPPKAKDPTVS
# Summary of the method: as §1
# [13] = molecular target: T8, SPIC (Homo sapiens, UniProt Q8N5J4 1-248); conditions: protein: recombinant; tags: N-terminal GST; dsDNA, one strand shown
# T8 sequence: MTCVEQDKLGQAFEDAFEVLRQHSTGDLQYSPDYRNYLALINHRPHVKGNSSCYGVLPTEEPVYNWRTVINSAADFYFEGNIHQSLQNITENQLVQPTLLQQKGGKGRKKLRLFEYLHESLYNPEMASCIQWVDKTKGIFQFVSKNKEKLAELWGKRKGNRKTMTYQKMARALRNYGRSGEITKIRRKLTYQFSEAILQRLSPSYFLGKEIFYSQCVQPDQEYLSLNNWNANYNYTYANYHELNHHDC
# Summary of the method: as §1
# [14] = molecular target: ELF4 (Homo sapiens, UniProt Q99607 1-663); conditions: protein: recombinant; tags: N-terminal GST; dsDNA, one strand shown
# Sequence of ELF4 (Q99607 whole entry): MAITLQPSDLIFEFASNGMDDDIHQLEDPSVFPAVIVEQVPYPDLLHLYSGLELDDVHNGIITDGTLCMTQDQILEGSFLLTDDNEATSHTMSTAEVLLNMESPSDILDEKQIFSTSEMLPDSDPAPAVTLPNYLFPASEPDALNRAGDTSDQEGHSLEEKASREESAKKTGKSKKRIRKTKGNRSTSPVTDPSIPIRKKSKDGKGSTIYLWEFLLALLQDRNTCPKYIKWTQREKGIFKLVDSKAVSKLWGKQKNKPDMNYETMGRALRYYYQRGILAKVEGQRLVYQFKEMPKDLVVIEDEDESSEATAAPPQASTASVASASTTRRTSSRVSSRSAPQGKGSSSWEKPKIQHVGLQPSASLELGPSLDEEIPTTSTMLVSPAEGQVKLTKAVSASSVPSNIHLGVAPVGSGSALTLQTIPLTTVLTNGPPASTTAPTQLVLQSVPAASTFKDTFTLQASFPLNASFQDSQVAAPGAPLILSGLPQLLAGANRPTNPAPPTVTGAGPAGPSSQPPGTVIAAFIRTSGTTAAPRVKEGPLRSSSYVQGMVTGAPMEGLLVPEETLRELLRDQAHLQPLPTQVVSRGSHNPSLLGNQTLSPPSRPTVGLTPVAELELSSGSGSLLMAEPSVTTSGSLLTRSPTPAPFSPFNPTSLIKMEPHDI
# Summary of the method: as §1
# [15] = molecular target: T9, ELK4 (Homo sapiens, UniProt P28324-2 1-405); conditions: protein: recombinant; tags: N-terminal GST; dsDNA, one strand shown
# T9 sequence: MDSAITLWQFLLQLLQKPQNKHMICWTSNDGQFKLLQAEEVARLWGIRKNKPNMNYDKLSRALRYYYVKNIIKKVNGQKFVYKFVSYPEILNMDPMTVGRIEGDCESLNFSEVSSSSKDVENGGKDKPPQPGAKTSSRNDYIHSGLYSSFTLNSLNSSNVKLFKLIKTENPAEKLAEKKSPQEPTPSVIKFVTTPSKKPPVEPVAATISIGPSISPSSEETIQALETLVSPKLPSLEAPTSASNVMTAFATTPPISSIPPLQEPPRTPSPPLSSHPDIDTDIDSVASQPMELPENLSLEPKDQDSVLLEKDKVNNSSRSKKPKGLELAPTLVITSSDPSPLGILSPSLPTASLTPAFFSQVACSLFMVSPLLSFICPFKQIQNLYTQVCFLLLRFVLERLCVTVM
# Summary of the method: as §1
# [16] = molecular target: T10, ETV2 (Homo sapiens, UniProt O00321 1-342); conditions: protein: recombinant; tags: N-terminal GST; dsDNA, one strand shown
# T10 sequence: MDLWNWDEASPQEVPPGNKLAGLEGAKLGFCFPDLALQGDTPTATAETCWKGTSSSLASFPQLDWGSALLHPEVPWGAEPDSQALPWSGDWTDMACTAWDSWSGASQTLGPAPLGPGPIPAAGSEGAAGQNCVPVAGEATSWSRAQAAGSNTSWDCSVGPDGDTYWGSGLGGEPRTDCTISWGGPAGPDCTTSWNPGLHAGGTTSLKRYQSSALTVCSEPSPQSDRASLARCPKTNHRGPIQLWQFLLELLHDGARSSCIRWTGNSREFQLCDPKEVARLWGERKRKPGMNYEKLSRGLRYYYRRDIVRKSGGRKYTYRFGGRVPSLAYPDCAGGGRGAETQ
# Summary of the method: as §1
# [17] = molecular target: T11, ELF3 (Homo sapiens, UniProt P78545 1-371); conditions: protein: recombinant; tags: N-terminal GST; dsDNA, one strand shown
# T11 sequence: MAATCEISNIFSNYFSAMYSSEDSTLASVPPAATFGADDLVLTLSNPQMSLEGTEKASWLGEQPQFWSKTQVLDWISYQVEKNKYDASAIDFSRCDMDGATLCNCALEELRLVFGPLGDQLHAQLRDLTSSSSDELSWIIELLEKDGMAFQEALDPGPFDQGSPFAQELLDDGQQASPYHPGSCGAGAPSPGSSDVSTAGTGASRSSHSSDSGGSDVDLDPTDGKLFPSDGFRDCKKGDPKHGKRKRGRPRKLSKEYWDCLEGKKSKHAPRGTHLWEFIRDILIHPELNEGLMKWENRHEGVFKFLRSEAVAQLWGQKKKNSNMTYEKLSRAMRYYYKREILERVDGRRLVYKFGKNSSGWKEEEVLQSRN
# Summary of the method: as §1
# [18] = molecular target: CRX (Homo sapiens, UniProt O43186 1-299); conditions: protein: recombinant; tags: N-terminal GST; dsDNA, one strand shown
# Sequence of CRX (O43186 whole entry): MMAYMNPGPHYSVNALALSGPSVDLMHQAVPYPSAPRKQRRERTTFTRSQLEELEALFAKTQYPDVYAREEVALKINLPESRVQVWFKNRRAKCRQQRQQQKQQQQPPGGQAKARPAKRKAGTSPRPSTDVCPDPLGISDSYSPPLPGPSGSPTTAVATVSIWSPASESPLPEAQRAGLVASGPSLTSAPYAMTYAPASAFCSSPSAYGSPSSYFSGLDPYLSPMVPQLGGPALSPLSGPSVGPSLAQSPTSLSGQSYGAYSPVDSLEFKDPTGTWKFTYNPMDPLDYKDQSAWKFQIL
# Summary of the method: as §1
# [19] = molecular target: ETV1 (Homo sapiens, UniProt P50549 1-477); conditions: protein: recombinant; tags: N-terminal GST; dsDNA, one strand shown
# Sequence of ETV1 (P50549 whole entry): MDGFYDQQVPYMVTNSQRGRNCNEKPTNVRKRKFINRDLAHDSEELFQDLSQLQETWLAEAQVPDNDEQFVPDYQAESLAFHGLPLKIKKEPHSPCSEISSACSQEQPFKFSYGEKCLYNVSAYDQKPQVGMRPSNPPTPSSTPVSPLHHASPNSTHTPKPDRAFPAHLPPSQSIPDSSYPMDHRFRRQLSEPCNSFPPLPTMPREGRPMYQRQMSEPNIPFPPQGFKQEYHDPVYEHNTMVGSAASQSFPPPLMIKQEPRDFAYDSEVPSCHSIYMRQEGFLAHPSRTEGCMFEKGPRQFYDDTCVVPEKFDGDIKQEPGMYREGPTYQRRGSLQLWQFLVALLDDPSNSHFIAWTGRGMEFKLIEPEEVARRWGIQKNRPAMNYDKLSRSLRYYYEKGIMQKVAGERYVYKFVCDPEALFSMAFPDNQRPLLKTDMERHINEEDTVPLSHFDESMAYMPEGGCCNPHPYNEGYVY
# Summary of the method: as §1
sequence,measurement,setting,value
TTCCAA,binding signal,[1],"1.39 fold enrichment (6-mer frequency, TF over GST control)"
same,binding signal,[2],"1.19 fold enrichment (6-mer frequency, TF over GST control)"
same,binding signal,[3],"1.34 fold enrichment (6-mer frequency, TF over GST control)"
same,binding signal,[4],"1.26 fold enrichment (6-mer frequency, TF over GST control)"
same,binding signal,[5],"1.31 fold enrichment (6-mer frequency, TF over GST control)"
same,binding signal,[6],"1.26 fold enrichment (6-mer frequency, TF over GST control)"
same,binding signal,[7],"1.11 fold enrichment (6-mer frequency, TF over GST control)"
same,binding signal,[8],"1.29 fold enrichment (6-mer frequency, TF over GST control)"
same,binding signal,[9],"1.26 fold enrichment (6-mer frequency, TF over GST control)"
same,binding signal,[10],"1.26 fold enrichment (6-mer frequency, TF over GST control)"
same,binding signal,[11],"1.18 fold enrichment (6-mer frequency, TF over GST control)"
same,binding signal,[12],"1.47 fold enrichment (6-mer frequency, TF over GST control)"
same,binding signal,[13],"1.31 fold enrichment (6-mer frequency, TF over GST control)"
same,binding signal,[14],"1.27 fold enrichment (6-mer frequency, TF over GST control)"
same,binding signal,[15],"1.31 fold enrichment (6-mer frequency, TF over GST control)"
same,binding signal,[16],"1.29 fold enrichment (6-mer frequency, TF over GST control)"
same,binding signal,[17],"1.16 fold enrichment (6-mer frequency, TF over GST control)"
same,binding signal,[18],"1.39 fold enrichment (6-mer frequency, TF over GST control)"
same,binding signal,[19],"1.21 fold enrichment (6-mer frequency, TF over GST control)"
